Out of some 2,400 compounds screened, about 1,400 (58%) were called active.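 The calls were made as follows: active = inhibition of 30% or more at any tested dose; inconclusive = primary hits over the limit that were never retested; inactive = the rest.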 So high a share suggests a set chosen from earlier hits. Some of the results follow.
assay: ADP Hunter readout inhibition without MgcRacGAP – biochemical, coupled enzyme counter-screen, artefact control for MgcRacGAP inhibitor project, dose response (AID 624351); conditions: fluorescence, no MgcRacGAP; series mostly up to 80 µM;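 also: signal is the ADP detection kit reading of free GDP without any GAP enzyme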

**Q.** With `Cc1ccc2c(C)nc(/N=C(\N)NC(=O)N3c4ccccc4Sc4ccccc43)nc2c1` as the molecule, how does the IC50 read?
**A.** Its IC50 is “inactive”.

**Q.** Which IC50 does the source give for `O=C1CC(SC(=S)C2CCCC2=O)C(=O)N1` (stereo unspecified) here?
**A.** The IC50 was “inactive”.

**Q.** With `Cc1ccn2c(=S)[nH]nc2c1` as the molecule, how does the IC50 read?
**A.** Its IC50 is 46.7 µM (active).

**Q.** For `N#C/C(=C/c1ccc2c(c1)OCO2)C(=O)Nc1ccc(O)cc1`, which IC50 is on record?
**A.** Its IC50 is 62.6 µM (active).

**Q.** Which IC50 does the source give for `COC(=O)c1[nH]c2cc(OC)c(OC)cc2c1NC(=O)Oc1ccccc1` here?
**A.** The IC50 was 19.5 µM (active).

**Q.** With `Fc1ccccc1Nc1n[nH]c(=S)s1` as the molecule, how does the IC50 read?
**A.** Its IC50 is 47.7 µM (active).

**Q.** For `O=c1c2c(nc3cc(-c4ccccc4)[nH]n13)CCS2`, which IC50 is on record?
**A.** The IC50 was “inactive”.

**Q.** With `OC(CON=C1c2ccccc2-c2ccccc21)CN1CCNCC1` (stereo unspecified) as the molecule, how does the IC50 read?
**A.** The IC50 was “inactive”.

**Q.** With `C=CCOc1ccccc1CN1CCCN(C)CC1` as the molecule, how does the IC50 read?
**A.** The IC50 was “inactive”.

**Q.** For `CC(C)C(=O)Nc1ccc(Nc2ccccc2)cc1`, which IC50 is on record?
**A.** The IC50 was 52.3 µM (active).

**Q.** With `CCN(CC)c1ccc(/C=N\NC(N)=O)cc1` as the molecule, how does the IC50 read?
**A.** Its IC50 is 53.8 µM (active).

**Q.** Which IC50 does the source give for `COc1cc(/C(C)=N/NC(=O)Cc2c(C)[nH][nH]c2=O)ccc1O` here?
**A.** Its IC50 is 70.3 µM (active).

**Q.** With `CCOC(=O)c1[nH]c2cc(OC)c(OC)cc2c1N` as the molecule, how does the IC50 read?
**A.** The IC50 was 31.3 µM (active).

**Q.** With `CCn1c(SCC(=O)Nc2ccc(N(C)C)cc2)nnc1-c1cccc(C)c1` as the molecule, how does the IC50 read?
**A.** Its IC50 is 70.3 µM (active).

**Q.** Which IC50 does the source give for `O=C(CNCc1ccco1)Nc1ccc(N2CCCCCC2)cc1` here?
**A.** Its IC50 is “inactive”.

**Q.** For `COc1cc(/C=N/NC(=O)c2ccoc2C)ccc1O`, which IC50 is on record?
**A.** The IC50 was 32.2 µM (active).

**Q.** With `COc1ccc(NC2CCCN(C(=O)c3cccc(N4CCNC4=O)c3)C2)cc1` (stereo unspecified) as the molecule, how does the IC50 read?
**A.** Its IC50 is 81.2 µM (active).

**Q.** With `Cc1cc(C)c(C)c(S(=O)(=O)Nc2ccc(O)cc2)c1C` as the molecule, how does the IC50 read?
**A.** The IC50 was 48.5 µM (active).

**Q.** For `COc1ccccc1Nc1ccc2c(O)cc(S(=O)(=O)O)cc2c1`, which IC50 is on record?
**A.** The IC50 was “inactive”.

**Q.** For `COc1cccc(OC)c1OCCCN1CCOCC1`, which IC50 is on record?
**A.** The IC50 was “inactive”.

**Q.** With `CN(C)c1ccc(NC(=O)COC(=O)CNC(=O)c2cccs2)cc1` as the molecule, how does the IC50 read?
**A.** Its IC50 is 55.7 µM (active).

**Q.** With `CC1(C)CC(=O)C=C(Nc2ccc(O)cc2)C1` as the molecule, how does the IC50 read?
**A.** The IC50 was 25.9 µM (active).

**Q.** Which IC50 does the source give for `C/C(=N\NC(=O)c1ccc(O)cc1)c1ccc2c(c1)Nc1ccccc1S2` here?
**A.** Its IC50 is 41.1 µM (active).

**Q.** With `CCOc1ccccc1CN1CCC(N2CCOCC2)CC1` as the molecule, how does the IC50 read?
**A.** Its IC50 is “inactive”.

**Q.** Which IC50 does the source give for `COc1ccc(CNC(=O)CN(C)Cc2ccc(C(C)(C)C)cc2)cc1` here?
**A.** Its IC50 is “inactive”.

**Q.** With `Oc1cccc2c(NC(=S)Nc3ccc(OC(F)F)cc3)cccc12` as the molecule, how does the IC50 read?
**A.** Its IC50 is 83.5 µM (active).

**Q.** For `CCCN(CCO)CCCc1ccccc1`, which IC50 is on record?
**A.** The IC50 was “inactive”.

**Q.** Which IC50 does the source give for `CC1CC(C)CN(C2CCN(Cc3cccnc3)CC2)C1` (stereo unspecified) here?
**A.** Its IC50 is “inactive”.

**Q.** Which IC50 does the source give for `CCN(CCNCC(O)COc1ccccc1C(C)C)c1cccc(C)c1` (stereo unspecified) here?
**A.** The IC50 was “inactive”.

**Q.** Which IC50 does the source give for `CC(=O)N1CCN(c2ccc(NCc3cccs3)cc2)CC1` here?
**A.** Its IC50 is 14.7 µM (active).

**Q.** Which IC50 does the source give for `O=C(CNC(=O)c1cccnc1)N/N=C/c1ccc(O)cc1O` here?
**A.** Its IC50 is 82 µM (active).

Reference: PubChem BioAssay AID624351 (Southern Research Specialized Biocontainment Screening …, 2012)
